Assay outcomes (PubChem BioAssay)
Only some compounds are listed: those with a hit (about 14% of all), similar ones and a draw of the others.
Pf growth 48h: Primary qHTS for delayed death inhibitors of the malarial parasite plastid, 48 hour incubation. P. falciparum luciferase growth in erythrocytes, 48 h. Potency, µM (series often up to 28.7 µM), actives largely listed as inhibitors. 5.9% of 310,000 active. AID 504832, 2011
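Cell-based growth assay: transgenic P. falciparum expressing firefly luciferase, cultured in red cells within RPMI 1640 containing 0.5% w/v Albumax, 24 mM bicarbonate and gentamycin. A drop in luciferase activity indicates inhibition.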
Pf growth 96h: Primary qHTS for delayed death inhibitors of the malarial parasite plastid, 96 hour incubation; P. falciparum luciferase reporter growth, 96 h; Potency, µM (titrated, usually from 28.7 µM), usual class: inhibitors; 6.9% of 320,000 active; AID 504834, 2011
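Parasite growth measured via integrated firefly luciferase reporter in P. falciparum. Infected erythrocytes at 2% hematocrit, 0.05% parasitemia final were treated 96 hours at 37 C under 5% CO2, and luminescence was read.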
FBPA Giardia inh: qHTS Assay for Inhibitors of Fructose-1,6-bisphosphate Aldolase from Giardia Lamblia; 0.71% of 290,000 active; A8B2U2; Potency, µM (titrated, usually from 59.6 µM), actives largely listed as inhibitors; purified Giardia FBPA; AID 2451, 2010; note: nearly all actives have a fitted effect of over 55% in size
Target sequence (A8B2U2 whole entry, looked up): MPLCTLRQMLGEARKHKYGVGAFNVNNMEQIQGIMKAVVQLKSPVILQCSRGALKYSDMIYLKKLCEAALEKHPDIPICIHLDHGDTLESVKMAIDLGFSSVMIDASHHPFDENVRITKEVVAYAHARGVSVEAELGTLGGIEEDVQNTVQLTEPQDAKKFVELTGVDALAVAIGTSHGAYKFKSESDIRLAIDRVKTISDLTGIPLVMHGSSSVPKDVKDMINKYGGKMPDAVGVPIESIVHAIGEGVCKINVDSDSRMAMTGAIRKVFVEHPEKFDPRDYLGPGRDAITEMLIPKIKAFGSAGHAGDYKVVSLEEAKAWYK
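Giardia FBPA (40 nM reagent) was preincubated 10 min at RT with compound (up to 57.5 uM final), then substrate plus GAPDH/TPI/NAD/arsenate coupling system with diaphorase/resazurin was added; resorufin fluorescence (525/598 nm) was read after 20 min.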
Sm TGR inh: qHTS Assay for the Inhibitors of Schistosoma Mansoni Peroxiredoxins; 3% of 360,000 active; Schistosoma mansoni thioredoxin glutathione reductase (TGR), Q962Y6; purified TGR, DTNB reduction, TNB absorbance 405 nm; Potency, µM (titrated, usually from 114 µM), most hits filed as inhibitors; note: nearly all actives have a fitted effect of over 60% in size
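First, TGR (20 nM dispensed) and NADPH were mixed with compound. Second, a 15 min room-temperature incubation followed. Third, further NADPH and then DTNB were added to start the reaction. Finally, TNB absorbance was monitored kinetically.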
HCMV antiviral: qHTS Assay for inhibitors of the human cytomegalovirus (HCMV) | HFF cells, HCMV-luciferase reporter, 72 h; stronger effect = lower value | activity change, negative = inhibition, % at 57.5 µM | 4.5% of 410,000 active | AID 1259415, 2018; in the data active = activity change below about -60%; inconclusive = no clear call, values can overlap the other calls; inactive = above about -39%
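Two-dose cell screen: HFF monolayers treated with compounds and infected with luciferase-expressing HCMV at 1 PFU/cell, 72 h at 37C, then lysed for luciferase measurement.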
A number is an active result; – = inactive; ? = inconclusive; · = no result shown; ! = a repeat was not active; [ ] = dose if it differs, or a comment. Unless noted, calls come from the whole dose curve; as a rule, active = well fitted curve in the direction sought with a large enough effect; inconclusive = small, poorly fitted or top-dose-only effect, or another doubt; inactive = no such curve, though single readings can be large; an effect the other way counts as inactive or inconclusive.

SMILES	Pf growth 48h	Pf growth 96h	FBPA Giardia inh	Sm TGR inh	HCMV antiviral
Cc1ccc(NC(=O)CSc2nc3sc(C)cc3c(=O)n2C)cc1	?	9.3µM	–	–	?
COc1cccc(/C=N/Nc2ncnc(Cl)c2N)c1O	1.65µM	2.62µM	?	–	-97.1
CCc1cc2c(=O)c(-c3cscn3)coc2c(CN(C)C)c1O	12µM	?	–	–	?
Cc1[nH]c2ccccc2c1C(=O)CN1CC=C(c2ccccc2)CC1	11.7µM	?	–	–	–
CCn1c(SCC(=O)Nc2ccc(N3CCOCC3)cc2)nnc1-c1ccco1	–	10µM	·	?	–
NNC(=O)CP(=O)(c1ccccc1)c1ccccc1	–	–	·	–	–
Cc1c(-c2ccccc2)oc2c(C(=O)N3CCN(c4ccccc4F)CC3)cccc2c1=O	–	–	–	–	–
CC(Oc1ccc(Br)cc1)C(=O)N1CCc2ccccc21 (centres undefined)	1.5µM	–	–	–	–
COC(=O)c1ccc(COc2cc(O)c3c(c2)OC(C)(C)CC3=O)cc1	?	·	–	–	–
COC(=O)[C@@H]1[C@@H](CO)[C@@H]2Cn3c(cccc3=O)[C@H]1N2Cc1ccccc1OC	·	·	·	·	–
CC(Sc1ccccc1)C(=O)Nc1ccc(S(=O)(=O)N2CCOCC2)cc1 (centres undefined)	?	?	–	–	-64.0
CCn1c(CNC(=O)c2cccc(C)c2)nnc1SCC(=O)Nc1nnc(C)s1	–	–	–	–	–
CCCN1CCCc2cc(CN(CCCN3CCOCC3)C(=O)Nc3ccc(Cl)c(Cl)c3)ccc21	·	·	·	–	–
CCC1(C)N=C(c2ccc3c(c2)OCO3)CC(c2ccccc2O)N1 (centres undefined)	4.7µM	·	–	?	–
COC(=O)c1cc(C(=O)OC)cc(N2C(=O)CC(NNC(=O)c3ccccc3Cl)C2=O)c1 (centres undefined)	–	–	–	–	–
CC(OC(=O)C1CCN(c2ccc(C(F)(F)F)cn2)CC1)C(=O)Nc1ccc(S(N)(=O)=O)cc1 (centres undefined)	?	13µM	·	–	–
CSc1ccc(/C=c2\s/c(=C\C(=O)C(C)(C)C)n(CC(=O)NCCC3=CCCCC3)c2=O)cc1	?	?	–	–	–
CCOP(=O)(c1ccccc1)c1nc(-c2ccc(F)cc2)oc1N1CCCCC1 (centres undefined)	9.28µM	–[5.75 µM]	–	–	–
CCCCOC(=O)Nc1nnc(-c2ccccc2OC)s1	?	?	–	–	-83
Cc1cccc(-c2noc(CN(C(=O)c3ccccc3Cl)C(C)C)n2)c1	·	·	·	–	–
O=C1C=CC2C3C(=O)N(c4ccccc4)C(=O)C3C1N2Cc1ccccc1 (centres undefined)	·	·	·	·	-78
Oc1c(C(c2ccc(Cl)cc2Cl)N2CCCC2)sc2nc(-c3ccco3)nn12 (centres undefined)	·	·	·	?	–
O=C(COC(=O)c1ccc([N+](=O)[O-])s1)Nc1ccc(F)cc1	–	–	·	14µM	–
CCC1N=C(SC)NC(C)=C1C(=O)c1ccccc1 (centres undefined)	–	–	–	–	-69
COC(=O)[C@H]1[C@H]2C[C@@H]3c4[nH]c5ccccc5c4CCN3C[C@H]2C[C@@H](OC(=O)c2cc(OC)c(OC)c(OC)c2)[C@@H]1OC	0.38µM	–	·	·	·
SMILES	Pf growth 48h	Pf growth 96h	FBPA Giardia inh	Sm TGR inh	HCMV antiviral
O=C(O)CC1SC(=Nc2cccc(O)c2)NC1=O (centres undefined)	–	·	–	–	–
O=C(NCC(c1ccco1)N1CCCCC1)c1ccc(OCc2ccccc2)cc1 (centres undefined)	?	?	–	–	–
Cn1c(=O)oc2cc(S(=O)(=O)N3CCCC(C(=O)N4CCN(c5ccc(Cl)cc5)CC4)C3)ccc21 (centres undefined)	·	·	·	–	–
Clc1cncc(Cl)c1N/N=C/c1ccncc1	?	1.17µM	–	–	?
CCN(C(=O)CCS(=O)(=O)c1ccc2c(c1)oc(=O)n2C)c1ccc(OC)cc1	–	10µM	·	?	-64!
COc1ccc(C(=O)CN2C(=O)NC3(CCCc4ccccc43)C2=O)cc1 (centres undefined)	?	10µM	·	–	–
NS(=O)(=O)c1ccc(N=Cc2c(O)n(C3CCCCC3)c(=O)n(C3CCCCC3)c2=O)cc1	–	–	–	–	–
Cc1cc(C)c2nc(C)cc(Nc3cccc(C(=O)O)c3)c2c1	·	·	·	–	–
O=C(c1[nH]c(C(F)(F)F)nc1-c1ccccc1)N1CCC(Cc2ccccc2)CC1	·	·	·	·	–
COc1ccc(C2C=C3CNS(=O)(=O)C3CC2OC(=O)c2cccc(C)c2)cc1 (centres undefined)	·	·	–	·	·
CCCNC(=O)Cn1cnc2sc(C(=O)N3CCN(Cc4ccc5c(c4)OCO5)CC3)c(C)c2c1=O	–	?	–	–	?
Cc1cc2c(cc1S(=O)(=O)NCc1ccccc1)OCC(=O)N2	–	–	–	–	-87!
CCCCCCCCSc1nnc(/N=C/N(C)C)s1	–	–	–	–	–
CCOc1ccc(CCNC(=O)CCc2c(C)nc3c4c(C)cc(C)nc4nn3c2C)cc1	·	·	·	–	–
O=C(c1ccccc1)c1c[nH]c2cc3c(cc2c1=O)OCO3	–	?	–	–	·
Nc1nc(CCl)nc(N(c2ccccc2)c2ccccc2)n1	5.2µM	2.1µM	–	11µM	-98
CCCc1ccc(NC(C)C(=O)Nc2ccc(S(=O)(=O)N3CCOCC3)cc2)cc1 (centres undefined)	?	5.22µM	·	–	–
O=C1CC(c2ccccc2)Cc2[nH]c(=O)c(C(=O)Nc3cccc(Cl)c3)cc21 (centres undefined)	·	·	·	–	–
CC1(NC(=O)CCc2nc3ccccc3c(=O)[nH]2)CCS(=O)(=O)C1 (centres undefined)	–	–	–	–	–
Cc1ccc2nc(NC(=O)c3ccc(OCC4CCCO4)cc3)sc2c1 (centres undefined)	–	?	–	–	-84
O=C(NC(=S)Nc1cccc([N+](=O)[O-])c1)c1ccco1	–	8.3µM	–	–	–
C[N+](C)(CCOc1ccccc1)Cc1ccccc1 (tested in a mixture with another compound)	10.4µM	–	·	–	–
CC(C)c1ccc(NC(=O)C[n+]2ccn(C3=C([O-])c4ccccc4C3=O)c2)cc1	–	–	–	–	–
c1ccc(C2c3c(ccc4ccccc34)Oc3ncn4nc(-c5ccco5)nc4c32)cc1 (centres undefined)	–	?	–	–	–
CCCOC(=O)c1ccc(NC(=O)COC(=O)C2CCN(c3ccc(C(F)(F)F)cn3)CC2)cc1	·	·	·	·	–
